Assay outcomes as filed in PubChem.
aGal spleen mod: inhibitors or activators of human alpha-galactosidase in spleen homogenate; P06280; human spleen homogenate, 4MU-alpha-Gal fluorescence, 40 min; Potency, µM (series often up to 80 µM), actives largely listed as inhibitors; 240,000 compounds, 0.008% hits
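Human spleen homogenate (1 ug) was the enzyme source, with 4-methylumbelliferyl-alpha-D-galactopyranoside (1 mM final) in pH 5.0 citrate buffer with 0.01% Tween-20. Compounds were titrated; after 40 min at 37C, NaOH/glycine stop, 4-MU fluorescence read; AC50 from Hill fits.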
GAA glycogen mod: inhibitors or activators of human alpha-glucosidase glycogen cleavage; P10253; recombinant GAA, glycogen substrate, Amplex Red glucose oxidase fluorescence; Potency, µM (doses to about 76.4 µM), actives largely listed as inhibitors; 300,000 compounds, 0.38% hits; AID 2100;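 further: the screen sought inhibitors and activators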
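Recombinant human alpha-glucosidase (4 nM final) hydrolysed bovine liver glycogen (30 ug) for 40 min at 37 C in pH 5.0 citrate/phosphate with 0.01% Tween-20. Released glucose detected by glucose oxidase/Amplex Red, Ex 573/Em 610 nm. Compounds up to 77 uM; AC50 from Hill fits.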
GLA inh pH 4.5: alpha-galactosidase A (human) inhibition, pH 4.5. purified enzyme, 4-MU-alpha-Gal fluorescence, pH 4.5. activity change, negative = inhibition, % at 105 µM. P06280. 230,000 tested, under 10 active. AID 1467
Target sequence (P06280 whole entry, looked up): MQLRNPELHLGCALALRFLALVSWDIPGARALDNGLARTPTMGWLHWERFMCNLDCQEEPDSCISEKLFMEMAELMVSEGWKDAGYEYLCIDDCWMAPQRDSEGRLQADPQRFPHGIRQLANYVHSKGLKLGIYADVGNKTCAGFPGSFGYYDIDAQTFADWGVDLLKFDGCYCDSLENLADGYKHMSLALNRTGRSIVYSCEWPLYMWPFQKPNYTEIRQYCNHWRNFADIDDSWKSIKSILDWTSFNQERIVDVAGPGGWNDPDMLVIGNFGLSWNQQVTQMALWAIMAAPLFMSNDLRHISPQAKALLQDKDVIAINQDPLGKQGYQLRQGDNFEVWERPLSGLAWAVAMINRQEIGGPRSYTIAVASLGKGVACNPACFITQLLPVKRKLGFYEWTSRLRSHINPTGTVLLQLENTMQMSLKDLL
aGlu spleen mod: lysosomal alpha-glucosidase (human) modulation. P10253. human spleen homogenate, 4-MU-alpha-glucoside fluorescence. Potency, µM (highest dose often 79.9 µM), actives largely listed as inhibitors. 240,000 compounds, 0.006% hits. AID 2112
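Compounds were titrated against alpha-glucosidase in spleen homogenate at pH 5.0, with 1 mM 4-methylumbelliferyl substrate for 40 min at 37 C. Reactions were quenched with pH 10 NaOH/glycine and fluorescence measured.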
GAA inh: inhibitors of human lysosomal alpha-glucosidase; 200,000 compounds, 0.005% hits; Potency, µM (series often up to 76.9 µM), most hits filed as inhibitors; AID 1466; purified human GAA, 4-MU-alpha-glucoside fluorescence
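Fluorogenic assay: 4 nM human alpha-glucosidase with 400 uM 4-methylumbelliferyl-alpha-D-pyranoside in 50 mM citrate/phosphate, 0.005% Tween-20, pH 5.0, 20 min at room temperature. Compounds tested up to 77 uM; AC50 from Hill fits.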
N370S GC: N370S glucocerebrosidase modulation, Gaucher chaperone candidate; P04062; N370S GC spleen homogenate, 4MU-glucoside fluorescence; Potency, µM (series often up to 59.4 µM), most hits filed as inhibitors; 330,000 compounds, 0.092% hits; AID 2101
Of the large screens only hits and unclear results are named; the others gave an inactive call. An excerpt weighted towards active compounds, which were near 0.43% of everything screened. The call rests on the fitted dose curve; in most records, active means well fitted curve in the direction sought with a large enough effect; inconclusive means small, poorly fitted or top-dose-only effect, or another doubt; inactive means no such curve, though single readings can be large; an effect the other way counts as inactive or inconclusive.

CC(C)(C)C1CCC2(CC1)C(C#N)=C(SCC(=O)Nc1ccccc1)NC(=O)C2C#N (centres undefined)	GAA glycogen mod inconclusive, GAA inh inconclusive, N370S GC inconclusive
CN1CCN(c2nc(-c3cccs3)nc3ccccc23)CC1	none
O=C(Nc1ccc(Cl)cc1)NC1CCCCC1	none
CC[C@H](C)[C@H](NC(=O)[C@H](Cc1ccc(O)cc1)NC(=O)[C@@H](NC(=O)[C@H](CCCN=C(N)N)NC(=O)[C@@H](N)CC(=O)O)C(C)C)C(=O)N[C@@H](Cc1cnc[nH]1)C(=O)N1CCC[C@H]1C(=O)N[C@@H](Cc1ccccc1)C(=O)N[C@@H](Cc1cnc[nH]1)C(=O)N[C@@H](CC(C)C)C(=O)O	none (no result: GAA glycogen mod, GLA inh pH 4.5, GAA inh)
N#CCCCSc1nnnn1-c1cc(C(F)(F)F)cc(C(F)(F)F)c1	none (no result: GAA glycogen mod, GAA inh)
CC(=O)NCCNc1nc(-c2cccnc2)nc2ccccc12	none (no result: GAA glycogen mod, GLA inh pH 4.5, GAA inh)
COc1cc(-c2nc3ccccn3c2NCC2CCCO2)ccc1O (centres undefined)	GAA glycogen mod 28.2µM
Cc1ccccc1-c1nc(NCc2cccs2)c2ccccc2n1	N370S GC 7.1µM (no result: GAA glycogen mod, GLA inh pH 4.5, GAA inh)
CC(Sc1nc(NCc2ccccc2)nc(N(C)C)n1)C(=O)Nc1ccccc1 (centres undefined)	none
Clc1ccccc1-c1nc(NCc2cccs2)c2ccccc2n1	N370S GC 7.1µM (no result: GAA glycogen mod, GLA inh pH 4.5, GAA inh)
CCN(CC)c1ccc(/C=N/Nc2ccccc2)c(O)c1	GAA glycogen mod 17.6µM
CCCCN(CC)CCCNC(=O)Nc1sc2nc3n(c(=O)c2c1C)CCC(C)CC3 (centres undefined)	GAA glycogen mod 10µM (no result: aGal spleen mod, GLA inh pH 4.5, aGlu spleen mod, GAA inh, N370S GC)
CCOC(=O)OCC1OC(C#Cc2ccc(C(C)(C)C)cc2)C=CC1OC(=O)OCC (centres undefined)	none (no result: GAA glycogen mod, GLA inh pH 4.5, GAA inh)
COc1ccc(CNc2n[nH]c(NCc3ccc(OC)c(OC)c3)n2)cc1OC	GAA glycogen mod 22µM
COc1ccc(/C=N\NC(=O)C2=NNC(=O)C2C)cc1 (centres undefined)	GAA glycogen mod 28µM
COc1ccc(-c2nc3cccc(C)n3c2NCC2CCCO2)cc1O (centres undefined)	none
COc1ccc(COC(=O)N/N=C2/C[C@@H](O)[C@@H](O)[C@@H]3[C@H]4C(=O)N(c5ccc(F)cc5F)C(=O)[C@@H]4CC[C@H]23)cc1	none (no result: GAA glycogen mod, GLA inh pH 4.5, GAA inh)
Cc1oc2c(O)c(O)ccc2c(=O)c1-c1ccccc1	GAA glycogen mod 8.84µM
Cc1ccc(-c2nnc(Nc3ccc(O)cc3)c3ccccc23)cc1S(=O)(=O)NCC1CCCO1 (centres undefined)	GAA glycogen mod 15.8µM (no result: aGal spleen mod, GLA inh pH 4.5, aGlu spleen mod, GAA inh, N370S GC)
Fc1ccc(CNc2nc(-c3ccccc3)nc3ccccc23)cc1	N370S GC 14µM
Oc1ccccc1N1CCN(c2nc(-c3cccs3)nc3ccccc23)CC1	GAA glycogen mod 40µM, N370S GC 4.5µM (no result: GAA inh)
O=C(NNc1nc2c(F)cc(F)cc2s1)C1=COCCO1	GAA glycogen mod 4.43µM
COC(=O)C1=C(C(=O)OC)[C@@H]2N(C)c3ccccc3[C@@]23C[C@@H](C(=O)OC)N(S(=O)(=O)c2ccc4c(c2)OCCN4C)C3=N1	none (no result: GAA glycogen mod, GAA inh)
COc1cc(/C=N/Nc2ccc(Cl)c(C(=O)O)c2)ccc1OC(=O)c1ccccc1F	GAA glycogen mod 5.6µM (no result: aGal spleen mod, GLA inh pH 4.5, aGlu spleen mod, GAA inh)
COc1ccc(C2NC3=C(CCCC3)C(C#N)(C#N)C2(C#N)C#N)cc1 (centres undefined)	none
CCCNC(=O)OC[C@@H]1O[C@H](CCO/N=C(\C)CCN2CCc3nc(CC)c(CC)cc3C2)C=C[C@@H]1Oc1ccc(OC)cc1	none (no result: GAA glycogen mod, GLA inh pH 4.5, GAA inh)
Cc1cccc(NC(=S)NNC(=S)NCc2ccccc2)c1	GAA glycogen mod 7.94µM
O=C(NNc1c2ccccc2nc2ccccc12)c1ccccc1O	none
N#CC1=C(SCC(=O)NC2CC2)NC(=O)C(C#N)C12CCCCC2 (centres undefined)	GAA glycogen mod 25µM
CC(C)(C)CN1CCN(CC#Cc2ccccc2)CC1CCO (centres undefined)	none (no result: aGal spleen mod, GAA glycogen mod, GLA inh pH 4.5, aGlu spleen mod, GAA inh)
CCc1cc(-c2n[nH]c(C)c2-c2nc3ccccc3n2C)c(O)cc1O	GAA glycogen mod inconclusive, GAA inh inconclusive
C=C(C)/C=N/NC(=S)Nc1ccc(S(=O)(=O)N2CCOCC2)cc1	GAA glycogen mod 25µM (no result: GAA inh)
CC1(C(=O)O)NCCc2cc(O)c(O)cc21 (centres undefined)	none (no result: GAA glycogen mod, GLA inh pH 4.5, GAA inh)
CC(C)=CCC/C(C)=C/CO/N=C1/C[C@@H](O)[C@@H](O)[C@@H]2[C@@H]3C(=O)N(Cc4ccccc4)C(=O)[C@H]3CC[C@@H]12	none (no result: GAA glycogen mod, GLA inh pH 4.5, GAA inh)
Cc1ccc2ccccc2c1[N+](=O)[O-]	none (no result: GAA glycogen mod, GLA inh pH 4.5, GAA inh)
CCOC(=O)C1(Cc2ccccc2C(F)(F)F)CCN(C(C)CCn2cccn2)CC1 (centres undefined)	GAA glycogen mod 4.5µM, GAA inh inconclusive
Cc1ccc(S(=O)(=O)Nc2c(C(=O)O)[nH]c3ccccc23)cc1C	GAA glycogen mod inconclusive (no result: aGal spleen mod, GLA inh pH 4.5, aGlu spleen mod, GAA inh)
Nc1ccc(-c2n[nH]c(=O)c3ccccc23)cc1N	GAA glycogen mod 17.8µM, GAA inh inconclusive
CCS(=O)(=O)Nc1c(C(=O)O)[nH]c2ccccc12	GAA glycogen mod 5µM
